Results filed as inconclusive are left out. The source made the active and inactive calls. Unless noted, calls come from the whole dose curve; as a rule, active = well fitted curve in the direction sought with a large enough effect in the repeat runs; inconclusive = weak or mixed curves; inactive = no such curve, though single readings can be large; an effect the other way counts as inactive or inconclusive.
How the values were obtained:
[1] = qHTS assay for small molecules that induce genotoxicity in human embryonic kidney cells expressing luciferase-tagged ATAD5 (AID 651632); note: nearly all actives have a fitted effect of over 15% in size
Method in brief: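 Reporter cells (HEK293T) express luciferase-tagged ATAD5, a protein that accumulates after DNA damage. Treat 16 hr at 37C/5% CO2, add Amplite, wait 30 min at RT, and read luminescence.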

[2] = qHTS assay for small molecule agonists of the p53 signaling pathway - cell viability (AID 651633; calls by dose curve;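 note: p53RE-bla HCT reporter cells with a stable beta-lactamase p53 reporter; series mostly up to about 83 µM; nearly all actives have a fitted effect of over 30% in size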)
Method in brief: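 p53RE-bla cells, seeded at 4,000 per well and rested 5 h at 37 C/5% CO2, received compounds in DMSO for 16 h at 37 C. CellTiter-Glo was then added, and luminescence was read after 30 min at room temperature to gauge cytotoxicity.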

[3] = qHTS assay for small molecule disruptors of the mitochondrial membrane potential (AID 720635); note: potency is the fitted concentration of half-maximal effect
Method in brief: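 HepG2 cells (2,000/well) attached overnight at 37C, then took compound for 1 hr at 37C, 5% CO2. Mito-MPS dye was added for 30 min; fluorescence was read at 490/535 nm (monomers) and 540/590 nm (aggregates).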

[4] = qHTS assay to test for compound auto fluorescence at 590 nm (red) in HepG2 cells (AID 720674)
Method in brief: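 Compound auto-fluorescence is scored relative to Rose Bengal sodium, measured at 540/590 nm in live HepG2 cultures after 1 hr compound contact (37 C, 5% CO2).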

[5] = qHTS assay to test for compound auto fluorescence at 460 nm (blue) in HEK293 cells (AID 720678)
Method in brief: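 Blue-channel (Ex/Em 405/460 nm) intensity measured in HEK293 cultures after overnight compound exposure at 37C; signal expressed relative to triamterene. Cells plated 2,000 per well in 10% dialyzed FBS medium and allowed 4-5 hr to attach.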

[6] = qHTS assay to test for compound auto fluorescence at 590 nm (red) in HEK293 cells (AID 720679)
Method in brief: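 Red-channel autofluorescence (Ex/Em 540/590 nm; Rose Bengal sodium reference) was measured after overnight 37C, 5% CO2 exposure of attached HEK293 cells, 2,000 per well in medium with 10% dialyzed FBS.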

[7] = qHTS assay to test for compound auto fluorescence at 535 nm (green) in HEK293 cells (AID 720680)
[8] = qHTS assay to test for compound auto fluorescence at 460 nm (blue) in HEK293 cell free culture (AID 720681)
Method in brief: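 Test compounds were pinned into cell-free culture medium (DMEM with 10% FBS) and fluorescence was read directly at Ex/Em 405/460 nm. Signals were expressed as fluorescence equivalents of triamterene, with DMSO vehicle as control.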

[9] = qHTS assay to test for compound auto fluorescence at 535 nm (green) in HEK293 cell free culture (AID 720682)
Method in brief: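 Using fluorescein as calibrant, autofluorescence was quantified at 485/535 nm in cell-free DMEM containing 10% FBS after pintool addition of compound or vehicle.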

[10] = qHTS assay to test for compound auto fluorescence at 590 nm (red) in HEK293 cell free culture (AID 720683)
Method in brief: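 Tox21 10K library compounds were pinned into cell-free DMEM with 10% FBS and fluorescence was read at excitation 540 nm. Activity is expressed as Rose Bengal sodium equivalency.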

[11] = qHTS assay to test for compound auto fluorescence at 590 nm (red) in HepG2 cell free culture (AID 720684)
Method in brief: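 Measured in medium alone (MEM containing 10% FBS) following pintool addition of compound; emission at 590 nm with 540 nm excitation, referenced to Rose Bengal sodium.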

[12] = qHTS assay to test for compound auto fluorescence at 460 nm (blue) in HepG2 cell free culture (AID 720685)
Method in brief: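 Compound (23 nL) or DMSO pinned into cell-free MEM with 10% FBS; blue fluorescence read at 405/460 nm excitation/emission, expressed as auto-fluorescence equivalency to triamterene.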

[13] = qHTS assay to test for compound auto fluorescence at 535 nm (green) in HepG2 cell free culture (AID 720686)
[14] = qHTS assay to test for compound auto fluorescence at 460 nm (blue) in HepG2 cells (AID 720687)
Method in brief: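 Cells (2,000/well in MEM with 10% FBS) attached overnight at 37 C, then were exposed to compound or DMSO for 1 hr at 37 C, 5% CO2. Fluorescence read at Ex/Em 405/460 nm, expressed as triamterene-equivalent signal.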

[15] = qHTS assay for small molecules that induce genotoxicity in human embryonic kidney cells expressing luciferase-tagged ATAD5 - cell viability (AID 651634; calls by dose curve; note: nearly all actives have a fitted effect of over 25% in size; note: potency is the fitted concentration of half-maximal effect)
Method in brief: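 Seeding of 2,000 HEK293T ATAD5-luciferase cells per well preceded pin-tool compound transfer. Plates sat 15.5 hr at 37C under 5% CO2, then fluorescence was read after 30 min with CellTiter-Fluor.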

[16] = qHTS assay for small molecule disruptors of the mitochondrial membrane potential - cell viability (AID 720634; calls by dose curve;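 note: human HepG2 liver cancer cells; series mostly up to about 83 µM; nearly all actives have a fitted effect of over 20% in size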)
Method in brief: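 Measuring cytotoxicity alongside mitochondrial potential, the screen quantified ATP by luminescence in HepG2 cells after 1 hr compound incubation and a 30 min room-temperature CellTiter-Glo step.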

[17] = qHTS assay to test for compound auto fluorescence at 535 nm (green) in HepG2 cells (AID 720675)
[18] = biological target: Glucocorticoid receptor (Homo sapiens) (UniProt P04150); experiment: qHTS assay to identify small molecule agonists of the glucocorticoid receptor (GR) signaling pathway (AID 720691; active = well fitted activation curve with a large enough effect in the signal ratio in the repeat runs, not every such curve was filed as active; the % refers to the signal ratio)
Method in brief: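 Reporter read-out: fluorescence intensity following 2 h room-temperature LiveBLAzer B/G FRET substrate loading. Prior step: GR-bla HeLa cells held 4 h, then treated 18 h at 37 C.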

[19] = biological target: Glucocorticoid receptor (Homo sapiens) (UniProt P04150); experiment: qHTS assay to identify small molecule antagonists of the glucocorticoid receptor (GR) signaling pathway (AID 720692; active = well fitted inhibition curve with a large enough effect in the signal ratio in the repeat runs, not every such curve was filed as active; the % refers to the signal ratio)
Method in brief: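 Dexamethasone (5 nM final) stimulated a stably integrated GRE-beta-lactamase reporter in HeLa cells during 18 h co-incubation with compounds; signal was quantified as fluorescence intensity of B/G FRET substrate after 2 h.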

Measured: Potency

Sequence of Glucocorticoid receptor (Homo sapiens) (P04150 whole entry, looked up): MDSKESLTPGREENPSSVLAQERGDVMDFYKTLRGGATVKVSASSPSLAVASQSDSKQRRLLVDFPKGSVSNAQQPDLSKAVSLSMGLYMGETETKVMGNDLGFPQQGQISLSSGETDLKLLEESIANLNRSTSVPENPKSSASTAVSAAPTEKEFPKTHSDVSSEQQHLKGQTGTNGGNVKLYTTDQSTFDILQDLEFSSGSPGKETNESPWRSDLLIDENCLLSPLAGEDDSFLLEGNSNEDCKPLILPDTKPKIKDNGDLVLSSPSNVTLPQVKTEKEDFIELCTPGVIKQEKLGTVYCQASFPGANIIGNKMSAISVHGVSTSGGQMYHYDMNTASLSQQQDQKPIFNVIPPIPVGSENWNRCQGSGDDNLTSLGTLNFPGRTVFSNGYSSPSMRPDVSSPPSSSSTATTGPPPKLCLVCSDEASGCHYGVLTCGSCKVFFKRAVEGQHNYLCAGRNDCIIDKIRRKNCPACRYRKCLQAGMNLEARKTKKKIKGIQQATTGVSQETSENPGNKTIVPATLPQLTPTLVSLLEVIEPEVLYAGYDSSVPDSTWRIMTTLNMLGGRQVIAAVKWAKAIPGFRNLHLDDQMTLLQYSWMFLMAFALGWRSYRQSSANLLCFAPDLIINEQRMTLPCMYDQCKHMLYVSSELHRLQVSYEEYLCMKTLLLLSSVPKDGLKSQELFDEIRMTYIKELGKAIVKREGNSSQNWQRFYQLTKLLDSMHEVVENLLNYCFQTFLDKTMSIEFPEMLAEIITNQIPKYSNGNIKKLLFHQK

COCCCCCCCCOCCC[Si](C)(O[Si](C)(C)C)O[Si](C)(C)C
active: [3] 4.86 µM
not listed: [15] | [16] | [17] | [18] | [19]
inactive: all other assays above

CN1CCC(=C2c3ccccc3C=Cc3ccccc32)CC1
not listed: [3] | [8] | [19]
inactive: all other assays above

CNCC[C@@H](Oc1ccccc1C)c1ccccc1
not listed: [3] | [12]
inactive: all other assays above

CCc1nn(C2CCCCC2)c2cc(C3(C#N)CCC(C(=O)O)CC3)ccc12 (stereo unspecified)
active: [15] 27.3 µM
not listed: [3] | [17] | [19]
inactive: all other assays above

S=C(S)NCCNC(=S)S
not listed: [3] | [12] | [13]
inactive: all other assays above

Cc1ccc(O)c([C@H](CCN(C(C)C)C(C)C)c2ccccc2)c1
not listed: [3] | [9] | [12] | [15] | [19]
inactive: all other assays above

CC(C)(C)c1cc(O)c(C(C)(C)C)cc1O
active: [3] 6.11 µM
not listed: [2] | [7] | [13] | [14] | [19]
inactive: all other assays above

O=C(O)C(c1ccc(Cl)cc1)c1ccc(Cl)cc1
not listed: [3] | [12] | [17] | [18] | [19]
inactive: all other assays above

— PubChem BioAssay (Tox21)
